From PubChem BioAssay (Tox21)
Several values for one entry are separate records, joined by “and”; a condition that tells them apart may be missing. Equal values may be shown once. Results filed as inconclusive are left out. A call without a number means that no potency is given here. Unmarked numbers belong to inactive results. Activity calls are given as the source filed them. Calls come from the whole dose curve; as a rule, active = well fitted curve in the direction sought with a large enough effect in the repeat runs; inconclusive = weak or mixed curves; inactive = no such curve, though single readings can be large; an effect the other way counts as inactive or inconclusive.

Experiments:
[1] = biological target: Cytochrome P450 2C19 (Homo sapiens) (UniProt P33261); experiment: Cytochrome P450 Family 2 Subfamily C Member 19 (CYP2C19) small molecule antagonists: luciferase reporter qHTS assay (AID 1671197); note: nearly all actives have a fitted effect of over 65% in size; for activity change, negative = inhibition: series mostly up to about 120 µM
Chain of Cytochrome P450 2C19 (Homo sapiens) (P33261 whole entry, looked up): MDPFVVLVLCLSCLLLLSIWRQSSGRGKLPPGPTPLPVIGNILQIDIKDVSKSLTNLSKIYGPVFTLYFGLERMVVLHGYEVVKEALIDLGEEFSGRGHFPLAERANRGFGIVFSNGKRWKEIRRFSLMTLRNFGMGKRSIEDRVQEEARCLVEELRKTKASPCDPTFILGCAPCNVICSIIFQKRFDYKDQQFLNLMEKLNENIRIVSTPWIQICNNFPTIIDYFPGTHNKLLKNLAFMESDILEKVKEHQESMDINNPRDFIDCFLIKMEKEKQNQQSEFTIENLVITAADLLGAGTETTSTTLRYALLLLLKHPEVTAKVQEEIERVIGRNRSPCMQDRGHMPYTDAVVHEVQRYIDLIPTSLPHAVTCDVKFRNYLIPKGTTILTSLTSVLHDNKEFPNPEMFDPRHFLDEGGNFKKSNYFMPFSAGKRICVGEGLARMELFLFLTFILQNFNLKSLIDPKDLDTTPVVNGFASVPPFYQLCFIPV
Summary of the method: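 Enzyme-substrate mix with proluciferin substrate (P450-Glo CYP2C19 system) preincubated with compounds 10 min at room temperature; NADPH regeneration solution added, 37C for 1 h; detection reagent stops reaction, luminescence read after 20 min. Ketoconazole positive control.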

[2] = biological target: Voltage-gated inwardly rectifying potassium channel KCNH2 (Homo sapiens) (UniProt Q12809); experiment: Human Ether-a-go-go-Related Gene (hERG) channel small molecule antagonists: fluorescence cell-based qHTS assay (AID 1671200); note: nearly all actives have a fitted effect of over 50% in size;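 for activity change, negative = inhibition: hERG-expressing U2OS cells given a thallium stimulus after FluxOR II dye loading; series mostly up to about 77 µM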
Chain of Voltage-gated inwardly rectifying potassium channel KCNH2 (Homo sapiens) (Q12809 whole entry, looked up): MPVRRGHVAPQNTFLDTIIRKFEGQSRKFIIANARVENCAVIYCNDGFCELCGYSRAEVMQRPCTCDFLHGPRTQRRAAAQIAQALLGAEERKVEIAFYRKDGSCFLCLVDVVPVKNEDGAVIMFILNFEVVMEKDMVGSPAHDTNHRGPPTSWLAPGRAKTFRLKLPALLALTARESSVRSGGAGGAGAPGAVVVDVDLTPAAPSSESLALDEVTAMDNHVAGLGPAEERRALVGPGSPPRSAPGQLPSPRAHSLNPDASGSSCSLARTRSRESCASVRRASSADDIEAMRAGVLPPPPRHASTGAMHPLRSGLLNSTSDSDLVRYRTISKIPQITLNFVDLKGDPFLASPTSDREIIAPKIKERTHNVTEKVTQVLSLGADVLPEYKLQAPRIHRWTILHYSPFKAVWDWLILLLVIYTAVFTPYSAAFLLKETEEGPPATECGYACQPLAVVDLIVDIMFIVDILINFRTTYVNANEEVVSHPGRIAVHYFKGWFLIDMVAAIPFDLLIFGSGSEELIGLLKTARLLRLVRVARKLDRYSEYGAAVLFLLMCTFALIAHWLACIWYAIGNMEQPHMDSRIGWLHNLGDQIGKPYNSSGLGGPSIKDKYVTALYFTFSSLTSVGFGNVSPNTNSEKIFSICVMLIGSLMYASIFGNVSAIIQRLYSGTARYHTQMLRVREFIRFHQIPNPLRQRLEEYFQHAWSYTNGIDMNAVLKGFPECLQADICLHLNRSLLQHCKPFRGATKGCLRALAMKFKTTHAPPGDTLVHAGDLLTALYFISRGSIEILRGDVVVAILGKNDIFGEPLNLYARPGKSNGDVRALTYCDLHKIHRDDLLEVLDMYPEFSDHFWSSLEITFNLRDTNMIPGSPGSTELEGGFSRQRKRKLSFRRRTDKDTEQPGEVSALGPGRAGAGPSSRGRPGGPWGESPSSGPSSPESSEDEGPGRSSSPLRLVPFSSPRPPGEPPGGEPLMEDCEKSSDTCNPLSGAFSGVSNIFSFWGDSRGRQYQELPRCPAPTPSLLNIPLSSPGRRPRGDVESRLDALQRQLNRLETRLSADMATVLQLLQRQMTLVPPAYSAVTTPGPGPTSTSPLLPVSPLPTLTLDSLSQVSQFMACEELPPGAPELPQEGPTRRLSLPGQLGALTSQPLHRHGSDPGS
Summary of the method: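 Kinetic two-minute fluorescence traces, sampled at 1 s, were collected following thallium stimulus of U2OS cells (1000 per well) that had been cultured overnight at 37 C and loaded with FluxOR II.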

[3] = biological target: Cytochrome P450 2C9 (Homo sapiens) (UniProt P11712); experiment: Cytochrome P450 Family 2 Subfamily C Member 9 (CYP2C9) small molecule antagonists: luciferase reporter qHTS assay (AID 1671198); note: nearly all actives have a fitted effect of over 50% in size; for activity change, negative = inhibition: series mostly up to about 120 µM
Chain of Cytochrome P450 2C9 (Homo sapiens) (P11712 whole entry, looked up): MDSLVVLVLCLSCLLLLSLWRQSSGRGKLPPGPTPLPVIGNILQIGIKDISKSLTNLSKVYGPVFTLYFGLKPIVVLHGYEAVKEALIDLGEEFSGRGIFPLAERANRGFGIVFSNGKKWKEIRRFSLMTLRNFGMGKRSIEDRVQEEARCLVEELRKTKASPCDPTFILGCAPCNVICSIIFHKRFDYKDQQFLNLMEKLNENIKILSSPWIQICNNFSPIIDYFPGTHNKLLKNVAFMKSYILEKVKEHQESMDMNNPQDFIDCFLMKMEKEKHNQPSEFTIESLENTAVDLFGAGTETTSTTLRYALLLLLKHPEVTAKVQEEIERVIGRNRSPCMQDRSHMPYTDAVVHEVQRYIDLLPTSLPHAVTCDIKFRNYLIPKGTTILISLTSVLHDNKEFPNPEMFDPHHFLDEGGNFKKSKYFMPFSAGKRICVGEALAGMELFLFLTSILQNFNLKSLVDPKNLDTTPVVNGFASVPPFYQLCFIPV
Summary of the method: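 CYP2C9 activity was measured with a P450-Glo proluciferin substrate. Enzyme–substrate mix was held with compound for 10 min at room temperature, then NADPH regeneration solution was added for 1 h at 37C. Luciferin product was read as luminescence.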

[4] = biological target: Cytochrome P450 3A4 (Homo sapiens) (UniProt P08684); experiment: Cytochrome P450 Family 3 Subfamily A Member 4 (CYP3A4) small molecule antagonists: luciferase reporter qHTS assay (AID 1671201); note: nearly all actives have a fitted effect of over 50% in size; for activity change, negative = inhibition: series mostly up to about 120 µM
Chain of Cytochrome P450 3A4 (Homo sapiens) (P08684 whole entry, looked up): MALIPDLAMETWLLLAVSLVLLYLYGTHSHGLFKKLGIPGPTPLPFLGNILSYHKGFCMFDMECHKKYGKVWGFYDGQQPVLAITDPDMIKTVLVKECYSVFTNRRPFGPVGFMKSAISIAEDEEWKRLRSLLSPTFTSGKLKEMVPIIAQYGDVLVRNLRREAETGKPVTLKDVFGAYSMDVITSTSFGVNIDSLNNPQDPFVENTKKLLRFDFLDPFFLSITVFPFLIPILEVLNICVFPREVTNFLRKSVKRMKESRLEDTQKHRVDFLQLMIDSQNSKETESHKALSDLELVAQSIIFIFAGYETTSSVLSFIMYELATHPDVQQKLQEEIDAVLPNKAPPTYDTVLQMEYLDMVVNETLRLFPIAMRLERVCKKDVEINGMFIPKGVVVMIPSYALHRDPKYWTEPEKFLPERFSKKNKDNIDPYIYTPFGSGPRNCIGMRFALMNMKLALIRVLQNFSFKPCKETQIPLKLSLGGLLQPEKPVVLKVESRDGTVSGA
Summary of the method: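 Proluciferin-to-luciferin conversion by CYP3A4, NADPH-regenerated, 1 h RT; luminescence read as RLU. Ketoconazole as control.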

[5] = biological target: Cytochrome P450 1A2 (Homo sapiens) (UniProt P05177); experiment: Cytochrome P450 Family 1 Subfamily A Member 2 (CYP1A2) small molecule antagonists: luciferase reporter qHTS assay (AID 1671199); note: nearly all actives have a fitted effect of over 50% in size; for activity change, negative = inhibition: series mostly up to about 120 µM
Chain of Cytochrome P450 1A2 (Homo sapiens) (P05177 whole entry, looked up): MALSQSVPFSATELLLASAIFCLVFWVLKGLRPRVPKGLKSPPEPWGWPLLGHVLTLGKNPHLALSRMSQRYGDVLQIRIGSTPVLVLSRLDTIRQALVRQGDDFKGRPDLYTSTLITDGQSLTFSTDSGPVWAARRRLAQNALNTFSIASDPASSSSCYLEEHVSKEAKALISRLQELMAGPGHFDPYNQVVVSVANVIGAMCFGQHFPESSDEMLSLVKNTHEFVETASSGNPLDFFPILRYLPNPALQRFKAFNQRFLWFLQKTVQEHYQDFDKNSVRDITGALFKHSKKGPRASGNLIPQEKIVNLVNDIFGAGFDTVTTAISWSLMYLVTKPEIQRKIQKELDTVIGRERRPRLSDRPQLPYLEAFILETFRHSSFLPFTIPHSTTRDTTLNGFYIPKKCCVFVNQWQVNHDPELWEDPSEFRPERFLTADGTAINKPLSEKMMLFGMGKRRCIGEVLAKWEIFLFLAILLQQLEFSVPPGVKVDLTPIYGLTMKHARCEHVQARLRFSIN
Summary of the method: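 Read-out is luminescence from luciferin detection reagent (20 min) proportional to CYP1A2 activity; compounds in DMSO preincubated 10 min with enzyme and proluciferin substrate, then NADPH regeneration solution, 1 h, room temperature.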
Potency is the fitted concentration of half-maximal effect.

O=C(OCC1CO1)C1CCCCC1C(=O)OCC1CO1 (stereo unspecified)
Potency [1]: 56.5 µM (active)
Potency [2]: inactive

CCC(N)(CO)CO
Potency [1]: inactive
Potency [3]: inactive
Potency [2]: inactive
Potency [4]: inactive

CC[C@@]1(O)C(=O)OCc2c1cc1n(c2=O)Cc2c-1nc1ccccc1c2/C=N/OC(C)(C)C
Potency [1]: inactive
Potency [5]: inactive
Potency [2]: inactive

CCCCCCCCCCCCCCCC(=O)OC[C@H](O)[C@H]1OC(=O)C(O)=C1O
Potency [1]: 79.6 µM (active)
Potency [5]: inactive
Potency [2]: inactive
Potency [4]: inactive

CC(C)(C)C(=O)OCOC(=O)C1N2C(=O)CC2S(=O)(=O)C1(C)C (stereo unspecified)
Potency [1]: inactive
Potency [5]: inactive
Potency [2]: inactive
Potency [4]: inactive

COc1cc(/C=C/C(=O)O[C@H]2CC[C@]34C[C@]35CC[C@]3(C)[C@@H]([C@H](C)CCC=C(C)C)CC[C@@]3(C)[C@@H]5CC[C@H]4C2(C)C)ccc1O
Potency [1]: inactive
Potency [3]: inactive
Potency [2]: inactive
Potency [4]: inactive

CCCCCCCCCCCCCC[P+](CCCC)(CCCC)CCCC (tested in a mixture with another compound)
Potency [1]: 17.9 µM (active)
Potency [3]: 11.3 µM (active)
Potency [2]: 0.124 µM (active)
Potency [4]: inactive

CCOC(=O)O[C@H](C)OC(=O)c1ccc2c(c1)cc(C(=O)NC1CCN(C(C)C)CC1)n2Cc1cc(-c2ccc(Cl)s2)on1
Potency [1]: 46.9 µM (active)
Potency [3]: 33.2 µM (active)
Potency [4]: 5.91 µM (active)

CSc1ccc2c(c1)C(N1CCN(C)CC1)Cc1ccccc1S2 (stereo unspecified)
Potency [1]: 34.7 µM (active)
Potency [5]: inactive
Potency [2]: 1.07 µM (active)

O=C(Nc1cccc(Cl)c1)OCC#CCCl
Potency [1]: 8.94 µM (active)
Potency [5]: 1.78 µM (active)
Potency [4]: 7.1 µM (active)

C[n+]1cc2c3c(ccc2c2ccc4cc5c(cc4c21)OCO5)OCO3
Potency [1]: 1.07 µM (active)
Potency [5]: 12 µM (active)
activity change, negative = inhibition [2]: -0.0312% [at 15.8 µM]

CCC(C)(C)C1CCCCC1OC(C)=O (stereo unspecified)
Potency [1]: inactive
Potency [2]: inactive
Potency [4]: inactive

O=[N+]([O-])c1cc(Cl)c(Cl)c(Cl)c1Cl
Potency [1]: 39.8 µM (active)
Potency [5]: 2.24 µM (active)
Potency [2]: inactive
Potency [4]: inactive

CC(C)c1ccc2c(c1)CC[C@H]1[C@](C)(CN)CCC[C@]21C
Potency [1]: 7.1 µM (active)
Potency [5]: 35.6 µM (active)
Potency [2]: 13.8 µM (active)

CC(C)OC(=O)c1cc2c(OCC(O)CNC(C)(C)C)cccc2[nH]1 (stereo unspecified)
Potency [3]: inactive
Potency [5]: inactive

CCN1/C(=C/C=C/c2sc3ccccc3[n+]2CC)Sc2ccccc21
Potency [1]: 19 µM (active)
activity change, negative = inhibition [2]: -25.3% [at 15.8 µM]
Potency [4]: 6.01 µM (active)

Fc1ccc(C(c2ccc(F)cc2)N2CCN(C/C=C/c3ccccc3)CC2)cc1
Potency [1]: inactive
Potency [3]: 15.5 µM (active)
Potency [2]: 0.848 µM (active)
Potency [4]: inactive

CO[Si](CCCNc1ccccc1)(OC)OC
Potency [1]: inactive
Potency [5]: inactive
Potency [2]: inactive
Potency [4]: 25.2 µM (active)

S=c1[nH]c2ccccc2s1
Potency [1]: 11.2 µM (active)
Potency [2]: inactive

O=C(O)c1cc(O)c2c(c1)C(=O)c1cccc(O)c1C2=O
Potency [1]: inactive
Potency [5]: 36.7 µM (active)
Potency [2]: inactive
Potency [4]: inactive

Cc1ccc(O)c(C(C)(C)C)c1
Potency [1]: 35.5 µM (active) and 35.6 µM (active)
Potency [2]: inactive

CC1=C(/C=C/C(C)=C/C=C/C(C)=C/C=O)C(C)(C)CCC1
Potency [1]: 39.7 µM (active)
Potency [3]: 44.6 µM (active)
Potency [4]: 28.1 µM (active)

CCN(CCC#N)c1ccc(N=Nc2c(Cl)cc([N+](=O)[O-])cc2Cl)cc1
Potency [1]: inactive
Potency [4]: inactive

CCCCCCCCCCCC(=O)NCCCN(C)C
Potency [1]: 20 µM (active)
Potency [5]: 35.6 µM (active)
Potency [2]: 13.8 µM (active)

CCCCN(CCCC)C(=O)N(CCCC)CCCC
Potency [1]: inactive
Potency [3]: inactive
Potency [4]: 5.03 µM (active)

Cc1nc(-c2ccc3c(c2)CCN(CCC2CCC(NC(=O)/C=C/c4ccc(F)cc4)CC2)CC3)no1 (stereo unspecified)
Potency [1]: inactive
Potency [5]: inactive
Potency [2]: 0.873 µM (active)
Potency [4]: inactive

CCc1cc(Cc2cc(CC)c(N)c(CC)c2)cc(CC)c1N
Potency [1]: 0.71 µM (active)
Potency [5]: 10 µM (active)
Potency [2]: inactive
Potency [4]: 0.633 µM (active)

O=C(O)c1c(Cl)cccc1Cl
Potency [1]: 34.9 µM (active)
Potency [2]: inactive
Potency [4]: inactive

CS(=O)(=O)CCNCc1ccc(-c2ccc3ncnc(Nc4ccc(OCc5cccc(F)c5)c(Cl)c4)c3c2)o1
Potency [1]: 8.71 µM (active)
Potency [5]: inactive

CCC1=C[C@@H]2CN(C1)Cc1c([nH]c3ccccc13)[C@@](C(=O)OC)(c1cc3c(cc1OC)N(C)[C@H]1[C@@](O)(C(=O)OC)[C@H](OC(C)=O)[C@]4(CC)C=CCN5CC[C@]31[C@@H]54)C2
Potency [1]: inactive
Potency [5]: inactive
Potency [2]: 6.74 µM (active)
